Holding throughout (settings): Compound concentration 20.0 uM, Protein concentration 2.0 uM, Result type QC Liability
Assay [1] deals with Tyrosine-protein kinase ABL1 (Homo sapiens) (UniProt P00519).
Assay [2] has as its target Cyclin-dependent kinase 2 (Homo sapiens) (UniProt P24941).
In assay [3] the target is Casein kinase I isoform delta (Homo sapiens) (UniProt P48730).
In assay [4] the target is Glycogen synthase kinase-3 beta (Homo sapiens) (UniProt P49841).
Assay [5] concerns the target Mitogen-activated protein kinase 1 (Homo sapiens) (UniProt P28482).
Assay [6] has as its target T1, Aurora kinase A (Homo sapiens) (UniProt O14965).
T1 sequence (whole entry): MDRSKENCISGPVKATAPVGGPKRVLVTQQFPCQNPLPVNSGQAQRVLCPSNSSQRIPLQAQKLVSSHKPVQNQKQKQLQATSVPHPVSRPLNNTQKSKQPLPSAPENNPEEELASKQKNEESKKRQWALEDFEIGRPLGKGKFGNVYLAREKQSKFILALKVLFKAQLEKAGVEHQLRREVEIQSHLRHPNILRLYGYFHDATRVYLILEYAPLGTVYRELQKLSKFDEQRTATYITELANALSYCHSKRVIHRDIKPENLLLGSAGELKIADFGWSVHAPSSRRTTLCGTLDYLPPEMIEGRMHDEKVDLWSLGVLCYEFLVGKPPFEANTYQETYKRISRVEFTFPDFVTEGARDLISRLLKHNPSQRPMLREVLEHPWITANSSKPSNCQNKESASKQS

Each structure is given as a SMILES string.

Sequence of Casein kinase I isoform delta (Homo sapiens) (P48730 whole entry, looked up, canonical isoform): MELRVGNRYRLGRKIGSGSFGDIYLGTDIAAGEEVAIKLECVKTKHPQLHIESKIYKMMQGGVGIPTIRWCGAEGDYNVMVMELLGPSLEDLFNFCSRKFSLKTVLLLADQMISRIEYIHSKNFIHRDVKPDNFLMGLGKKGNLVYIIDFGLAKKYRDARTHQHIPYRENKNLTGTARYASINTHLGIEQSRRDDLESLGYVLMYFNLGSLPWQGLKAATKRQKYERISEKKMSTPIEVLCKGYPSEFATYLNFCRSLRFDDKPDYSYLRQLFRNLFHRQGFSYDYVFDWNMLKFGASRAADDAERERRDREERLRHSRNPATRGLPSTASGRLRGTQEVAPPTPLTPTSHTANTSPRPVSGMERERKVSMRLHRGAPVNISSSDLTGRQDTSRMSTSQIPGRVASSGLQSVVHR
Sequence of Glycogen synthase kinase-3 beta (Homo sapiens) (P49841 whole entry, looked up): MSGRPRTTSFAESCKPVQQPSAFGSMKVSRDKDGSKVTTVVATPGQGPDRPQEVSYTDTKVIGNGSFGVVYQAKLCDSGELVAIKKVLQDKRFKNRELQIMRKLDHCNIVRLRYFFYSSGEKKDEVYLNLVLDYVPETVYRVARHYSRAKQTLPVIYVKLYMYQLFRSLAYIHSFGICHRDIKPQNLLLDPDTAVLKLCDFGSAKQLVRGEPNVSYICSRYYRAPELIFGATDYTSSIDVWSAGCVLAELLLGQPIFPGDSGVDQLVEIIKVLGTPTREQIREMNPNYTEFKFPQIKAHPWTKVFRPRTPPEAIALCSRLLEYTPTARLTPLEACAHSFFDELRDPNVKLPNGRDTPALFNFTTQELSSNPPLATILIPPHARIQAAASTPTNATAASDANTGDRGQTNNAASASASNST
Sequence of Tyrosine-protein kinase ABL1 (Homo sapiens) (P00519 whole entry): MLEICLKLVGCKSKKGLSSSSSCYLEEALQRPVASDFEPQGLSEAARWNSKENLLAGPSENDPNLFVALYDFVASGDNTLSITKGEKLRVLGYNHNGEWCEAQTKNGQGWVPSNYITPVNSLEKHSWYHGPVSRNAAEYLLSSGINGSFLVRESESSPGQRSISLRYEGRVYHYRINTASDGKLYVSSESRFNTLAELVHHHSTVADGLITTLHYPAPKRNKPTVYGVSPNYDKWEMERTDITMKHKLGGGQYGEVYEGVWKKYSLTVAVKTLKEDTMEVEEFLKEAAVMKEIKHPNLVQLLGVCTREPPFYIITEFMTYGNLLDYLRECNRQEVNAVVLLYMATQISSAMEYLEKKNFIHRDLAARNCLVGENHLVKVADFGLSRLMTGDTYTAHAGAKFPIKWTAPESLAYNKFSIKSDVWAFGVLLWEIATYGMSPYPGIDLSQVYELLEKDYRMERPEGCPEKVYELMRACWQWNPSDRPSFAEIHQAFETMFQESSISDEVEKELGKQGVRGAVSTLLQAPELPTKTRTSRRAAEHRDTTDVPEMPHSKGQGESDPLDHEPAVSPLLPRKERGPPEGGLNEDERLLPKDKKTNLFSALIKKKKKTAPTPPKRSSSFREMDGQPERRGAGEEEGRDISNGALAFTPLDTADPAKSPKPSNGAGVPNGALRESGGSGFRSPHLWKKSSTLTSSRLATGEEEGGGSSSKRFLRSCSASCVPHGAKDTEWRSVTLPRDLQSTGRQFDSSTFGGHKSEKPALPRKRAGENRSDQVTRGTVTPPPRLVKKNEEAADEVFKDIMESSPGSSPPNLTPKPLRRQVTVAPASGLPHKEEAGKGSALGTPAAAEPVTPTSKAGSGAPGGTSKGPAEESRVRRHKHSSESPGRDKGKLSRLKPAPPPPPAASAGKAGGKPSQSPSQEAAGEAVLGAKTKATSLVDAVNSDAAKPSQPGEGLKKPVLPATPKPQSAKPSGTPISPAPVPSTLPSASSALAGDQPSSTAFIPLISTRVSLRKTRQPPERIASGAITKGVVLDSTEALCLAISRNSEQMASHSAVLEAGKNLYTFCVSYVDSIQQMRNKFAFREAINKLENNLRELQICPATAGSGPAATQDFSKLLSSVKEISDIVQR
Sequence of Mitogen-activated protein kinase 1 (Homo sapiens) (P28482 whole entry): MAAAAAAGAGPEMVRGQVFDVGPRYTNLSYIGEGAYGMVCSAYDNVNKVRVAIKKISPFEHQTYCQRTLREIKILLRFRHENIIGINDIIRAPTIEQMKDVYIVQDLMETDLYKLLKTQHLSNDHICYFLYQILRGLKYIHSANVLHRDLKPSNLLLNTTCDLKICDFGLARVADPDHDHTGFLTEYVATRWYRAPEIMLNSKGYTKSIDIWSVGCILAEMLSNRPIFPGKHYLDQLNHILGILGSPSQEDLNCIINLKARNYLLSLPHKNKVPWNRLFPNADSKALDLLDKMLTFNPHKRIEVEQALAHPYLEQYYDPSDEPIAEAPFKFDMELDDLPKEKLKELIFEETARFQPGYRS

For orientation: ΔTm means the shift of the melting midpoint relative to a reference. For the compound `COc1ccccc1[C@@H]1CNCCC12CCN(C(=O)[C@](OC)(c1ccccc1)C(F)(F)F)CC2`, the shift in melting temperature (ΔTm) in assay [1] is 0.26 °C; in assay [2] it was 0.48 °C; in assay [3], 0.35 °C; in assay [4] it was -1.18 °C; in assay [5], -0.22 °C; in assay [6], -0.11 °C.
With `CO[C@H]1CC[C@H](N(c2cc(F)c(Oc3ncc(Cn4nccn4)cc3C(F)(F)F)cc2C(=O)O)C(=O)[C@H]2CC[C@H](C)CC2)CC1`, the ΔTm was -0.55 °C in assay [1]; -0.98 °C in assay [2]; -0.04 °C in assay [3]; -1.43 °C in assay [4]; 0.48 °C in assay [5]; -0.75 °C in assay [6].
Turning to `CNc1nc(-c2ccc3c(N)n[nH]c3c2)cc(N2C[C@@H](C(=O)NC3CCCCC3)CC[C@H]2C)n1`, the ΔTm in assay [1] is 0.49 °C; in assay [2], -0.54 °C; in assay [3], 0.18 °C; in assay [4] it was 0.25 °C; in assay [5], 0.38 °C; in assay [6], 2.89 °C.
Regarding `C[C@@H]1CN(CC(=O)N2CC(C)(C)c3nc(CO)c(Cc4ccc(F)cc4)cc32)[C@@H](CN2CCOC[C@H]2C)CN1`, the ΔTm was 0.35 °C in assay [1]; 0.82 °C in assay [2]; -0.16 °C in assay [3]; -0.02 °C in assay [4]; 0.01 °C in assay [5]; -0.39 °C in assay [6].
On to `CCOC(=O)c1cc2cc(-c3cc(C(=O)NCc4ccc(C(=O)O)cc4)nn3C)ccc2[nH]1`, for which the ΔTm was 0.13 °C in assay [1]; -0.6 °C in assay [2]; 0.53 °C in assay [3]; 0.78 °C in assay [4]; -0.1 °C in assay [5]; 1.73 °C in assay [6].
`CNc1ncc2cc(-c3ccc(-c4ncccc4F)cc3Cl)c(=O)n(C[C@H]3OC[C@H](N)CO3)c2n1`: the ΔTm in assay [1] was 4.27 °C; in assay [2] it was 1.01 °C; in assay [3], 0.79 °C; in assay [4] it was -0.51 °C; in assay [5] it was 3.43 °C; in assay [6], 4.87 °C.
Regarding `CC(C)C(=O)N1CCC(c2cn(C)c3ncc(NC(=O)c4cccc(C#N)c4)c(C(F)(F)F)c23)CC1`, the ΔTm in assay [1] was -0.05 °C; in assay [2] it was 0.71 °C; in assay [3], 0.74 °C; in assay [4], -0.4 °C; in assay [5], 0.36 °C; in assay [6], -0.71 °C.
With `CCS(=O)(=O)c1cc2cc(C[C@](O)(CC(C)(C)c3ccc(F)cc3C(N)=O)C(F)(F)F)[nH]c2cn1`, the ΔTm is 0.15 °C in assay [1]; 0.5 °C in assay [2]; 0.37 °C in assay [3]; -0.73 °C in assay [4]; 0.36 °C in assay [5]; 0.03 °C in assay [6].
For the compound `NC(=O)C1CCCc2c1[nH]c1ccc(Cl)cc21` (stereo not given), the ΔTm in assay [1] is 0.05 °C; in assay [2] it was 0.79 °C; in assay [3], 0.23 °C; in assay [4] it was -0.8 °C; in assay [5], 0.44 °C; in assay [6], 0.7 °C.
On to `O=C(O)c1cc(-c2ccccc2)ccc1O`, for which the ΔTm is 0.56 °C in assay [1]; 0.7 °C in assay [2]; 0.85 °C in assay [3]; -0.32 °C in assay [4]; 0.04 °C in assay [5]; 0.05 °C in assay [6].
For `CCCS(=O)(=O)Nc1ccc(F)c(Nc2ncnc3cnc(-n4cnc(C)c4)nc23)c1F`, the ΔTm in assay [1] was 1.19 °C; in assay [2], 1.1 °C; in assay [3] it was 0.17 °C; in assay [4] it was 0.89 °C; in assay [5], 0.39 °C; in assay [6], -0.24 °C.
`Cn1cc(-c2cnc3ccc4ccc(CS(=O)(=O)NCc5ccccn5)cc4c(=O)c3c2)cn1`: the shift in melting temperature (ΔTm) is 4.08 °C in assay [1]; 0.66 °C in assay [2]; 0.15 °C in assay [3]; 1.66 °C in assay [4]; -0.33 °C in assay [5]; 5.91 °C in assay [6].
With `COc1ccc(C(F)(F)F)cc1NC(=O)Nc1ccc(Oc2cc(C)nc(N)n2)c2ccccc12`, the ΔTm is 5.29 °C in assay [1]; 1.11 °C in assay [2]; 0.31 °C in assay [3]; 1.99 °C in assay [4]; 0.06 °C in assay [5]; -0.77 °C in assay [6].
With `CC(=O)c1c(C)c2cnc(Nc3ccc(N4CCN(CCOCCOCCOCCNC(=O)COc5cccc6c5C(=O)N(C5CCC(=O)NC5=O)C6=O)CC4)cn3)nc2n(C2CCCC2)c1=O` (stereo not given), the ΔTm in assay [1] is -0.65 °C; in assay [2], -0.26 °C; in assay [3], 1.49 °C; in assay [4] it was 1.18 °C; in assay [5], -1.16 °C; in assay [6] it was 0.61 °C.
`Cc1cc(OC2CCS(=O)(=O)CC2)cc(C)c1-c1cccc(COc2ccc(CCC(=O)O)c(F)c2)c1`: the ΔTm in assay [1] was -0.51 °C; in assay [2], -2.34 °C; in assay [3], 0.59 °C; in assay [4] it was -4.55 °C; in assay [5], -0.4 °C; in assay [6], -1.9 °C.
On to `CC(C)S(=O)(=O)c1ccccc1Nc1nc(N[C@@H]2CCCN(CCCCCCCNC(=O)COc3cccc4c3C(=O)N(C3CCC(=O)NC3=O)C4=O)C2)ncc1Cl` (stereo not given in full), for which the ΔTm in assay [1] came out at 8.06 °C; in assay [2], 4.21 °C; in assay [3], 3.26 °C; in assay [4], 11.1 °C; in assay [5], 3.07 °C; in assay [6], 10.6 °C.
With `O=C(N[C@H]1CCC[C@H](CO)C1)C1CCN(c2nc3cc(Cl)c(-c4ccc(Cl)cc4)cc3o2)CC1`, the ΔTm in assay [1] was 1.38 °C; in assay [2], -3.19 °C; in assay [3] it was -6.76 °C; in assay [4] it was 1.1 °C; in assay [5], -10.4 °C; in assay [6] it was -2.13 °C.
For `CCN(C(=O)CO)[C@H]1CN(/C(=N\C#N)Nc2cccc(OC(F)F)c2)N=C1c1ccc(Cl)c(Cl)c1`, the ΔTm in assay [1] was 0.46 °C; in assay [2] it was 0.22 °C; in assay [3] it was 0.23 °C; in assay [4] it was 2.8 °C; in assay [5], -0.24 °C; in assay [6], 0.87 °C.
As to `C[C@@H]1CC(=O)N(C2CC2)N=C1c1ccc(NC(=O)N2Cc3ccncc3C2)cc1`, the shift in melting temperature (ΔTm) in assay [1] is 0.36 °C; in assay [2], 0.35 °C; in assay [3], 0.2 °C; in assay [4] it was -0.86 °C; in assay [5], 0.29 °C; in assay [6] it was 0.22 °C.
Take `COc1cc2c(NC3CCN(C(C)C)CC3)nc(C3CCCCC3)nc2cc1OCCCN1CCCC1`: the ΔTm was 0.15 °C in assay [1]; 0.9 °C in assay [2]; 0.11 °C in assay [3]; -0.55 °C in assay [4]; 0.32 °C in assay [5]; 0.5 °C in assay [6].
Take `Clc1cccc(Nc2nccc(NCCCN3CCOCC3)n2)c1`: the ΔTm in assay [1] is 1.3 °C; in assay [2], 1.43 °C; in assay [3], 0.64 °C; in assay [4] it was 5.39 °C; in assay [5], 0.32 °C; in assay [6], 2.47 °C.
For the compound `CN(C)CCCN1c2ccccc2Sc2ccc(Cl)cc21`, the ΔTm in assay [1] is 0.03 °C; in assay [2], 0.8 °C; in assay [3], 0.05 °C; in assay [4], -0.47 °C; in assay [5], 0.34 °C; in assay [6], -0.47 °C.
For the compound `Cc1cc2c(-c3ccco3)cnc(N[C@H]3CCN(C)C[C@@H]3C(=O)NC3CCCCC3)c2[nH]c1=O`, the ΔTm is 0.25 °C in assay [1]; 0.22 °C in assay [2]; 0.37 °C in assay [3]; -0.67 °C in assay [4]; 0.2 °C in assay [5]; -1.37 °C in assay [6].
On to `OC(c1ccc(-c2ccc(CN3CCN(Cc4ccncc4)CC3)cc2)c(F)c1)(C(F)(F)F)C(F)(F)F`, for which the ΔTm in assay [1] was -0.1 °C; in assay [2] it was 0.64 °C; in assay [3] it was -0.18 °C; in assay [4], -0.86 °C; in assay [5], 0.02 °C; in assay [6] it was -1.1 °C.
For the compound `CC[C@H](NC(=O)[C@H](C)NC)C(=O)N1C[C@@H](O)C[C@H]1Cc1c(-c2[nH]c3cc(F)ccc3c2C[C@@H]2C[C@H](O)CN2C(=O)[C@H](CC)NC(=O)[C@H](C)NC)[nH]c2cc(F)ccc12`, the ΔTm in assay [1] is 0.09 °C; in assay [2], 0.28 °C; in assay [3], 1.26 °C; in assay [4], -0.88 °C; in assay [5], 0.38 °C; in assay [6] it was -1.51 °C.

The values are drawn from ChEMBL document CHEMBL5308504, “Tm Shift (DSF) assay results for EUbOPEN Chemogenomics Library” (2023).
